From PubChem
Hits are enriched below; roughly 2.1% of the tested compounds scored in any of these assays.
eIF4H FP inh = human eIF4H binding inhibitors, primary screen, translation initiation inhibitor project, biochemical, uHTS, fluorescence polarization; Eukaryotic translation initiation factor 4H (Homo sapiens), Q15056; eIF4H fluorescence polarization binding assay; inhibition, % at 35 µM; hit rate 0.94% among 290,000; AID 2012, 2009;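 also: calls also rest on retests at 20 µM and on dose response follow-up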
NRP1-CendR mod = modulators of CendR peptide binding to NRP-1, primary screen, biochemical, fluorescence polarization, uHTS. Neuropilin-1 (Homo sapiens), O14786. hit rate 0.85% among 360,000. inhibition, % at 25 µM. FAM-RPARPAR peptide binding to NRP-1. AID 602438, 2012;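 active = inhibition or corrected inhibition above about 18%, plus a signal ratio from 0.5 to 1.5, limit read from the data, passing the limit was not always enough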
PABP FP inh = PABP poly(A) RNA binding inhibitors, primary screen, biochemical, fluorescence polarization, uHTS | hit rate 1% among 290,000 | inhibition, % at 35 µM;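 also: calls also rest on retests at 20 µM and on dose response follow-up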
MLLE-PAM2 inh = inhibitors of PABP1 MLLE–PAM2 peptide binding, primary screen, biochemical, fluorescence polarization, FITC-PAM2, GST-MLLE; Polyadenylate-binding protein 1 (Homo sapiens), P11940; inhibition, % at 20 µM; hit rate 0.36% among 360,000; AID 588489, 2011; in the data active = inhibition above about 35%, passing the limit was not always enough;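 also: plate controls were DMSO wells with GST-MLLE for no effect and wells lacking GST-MLLE protein for full effect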
Active calls of the source: *; ? = inconclusive; . = no result shown; + = active, no number. Unless noted, no rule for the calls is given here.

SMILES	eIF4H FP inh	NRP1-CendR mod	PABP FP inh	MLLE-PAM2 inh
COc1ccc(NC(=O)c2oc3ccccc3c2NC(=O)C2CC2)cc1OC	7.4	29.8*	4.1	-2.4
Cc1cccc(NC(=O)CSc2nnc(-c3ccco3)c(-c3ccco3)n2)c1	89.4	-10.7	73.0*	28.5
Cn1c(SCC(=O)N2CC(=O)Nc3ccccc32)nnc1C(F)(F)F	.	-10.3	.	-4.3
COc1ccc(C(C)(C)C)cc1NC(=O)COC(=O)CN1C(=O)NC2(CCCCC2C)C1=O (stereo not drawn)	.	0.2	.	-4.6
CCOC(=O)/C(C#N)=C1/C=Nc2ccccc2N1	0.1	4.3	3.7	-0.3
CCC(CC)C(=O)Nc1nnc(S(=O)(=O)N2CCCc3ccccc32)s1	-15.7	-17.1	-13.9	-18.9
O=C(N/N=C/c1ccc([N+](=O)[O-])o1)c1cc(-c2cccc(Br)c2)nc2ccccc12	56.0*	-9.7	7.7	-19.3
O=C(CSc1nnc(SCc2ccccc2)s1)N/N=C/C=C/c1ccco1	93.9*	-54.3	5.8	-101.8
Cc1ccc(S(=O)(=O)/C(C#N)=C/c2c(N3CCN(C)CC3)nc3c(C)cccn3c2=O)cc1	52.0*	-19.7	29.2	-7.4
OC(CON=C1c2ccccc2-c2ccccc21)CN1CCNCC1 (stereo not drawn)	2.1	-13.4	23.6	-4.2
O=C1C(Cl)=C(NC2CCCCC2)C(=O)N1Cc1ccccc1	-1.3	10.6	1.0	-15.0
COc1cc(/C=C2\SC(=S)N(NC(=O)c3cccnc3)C2=O)ccc1O	24.7	-187.6	-4.2	-95.1
CC(=O)c1c(N2CCOCC2)nc(=S)n(-c2ccccc2)c1C	-1.7	4.2	2.1	45.0*
Cc1cccc(NC(=O)C(NS(=O)(=O)c2ccc3c(c2)CCC(=O)N3)c2ccccc2)n1 (stereo not drawn)	-2.0	6.1	-5.2	44.1*
CC1=CC(C)(C)[N+](C)(C)c2ccc(C)cc21	1.1	38.2*	58.7*	-110.7
CCn1c(C)c(C(C)=O)c(N2CCN(c3ccccc3)CC2)nc1=S	127.5*	-49.5	120.4*	-1.5
CCOC(=O)C1=CCN(S(=O)(=O)c2ccc(C)cc2)C1c1ccc(C(C)C)cc1 (stereo not drawn)	.	27.6*	.	-1.0
CCOc1ccc(N2C(=O)S/C(=C\c3cccn3C)C2=O)cc1	3.9	-46.3	2.0	-0.2
CC(C)c1ccc(N2C(=O)CC(Sc3ncccn3)C2=O)cc1 (stereo not drawn)	-13.8	-1.3	-3.2	38.5*
O=C(NCc1ccco1)c1cc2ccc(O)cc2oc1=O	?	-10.4	36.9*	-7.2
Cc1c(C(=O)N2CC[C@@H](N3CCC(O)CC3)[C@H](O)C2)[nH]c2ccc(Cl)cc12	-7.8	-17.2	-9.8	-29.8
CC(C(=O)c1ccc(Br)cc1)[n+]1cccc2ccccc21 (stereo not drawn)	90.4	-27.0	31.3*	-27.7
Nc1ccc2[nH]ncc2c1	56.6*	-4.7	8.4*	3.9
COc1ccccc1N1CCN(C(CNC(=O)c2ccc3c(c2)OCO3)c2cccnc2)CC1 (stereo not drawn)	-9.6	29.0*	-14.0	-2.7
Cc1noc(C)c1COc1ccc(C(=O)NNC(=O)c2ccccc2O)cc1	.	-2.2	.	9.0
SMILES	eIF4H FP inh	NRP1-CendR mod	PABP FP inh	MLLE-PAM2 inh
COc1ccc(S(=O)(=O)Nc2cccc3c2O[C@H](CN(C)C(=O)NC2CCCCC2)[C@@H](C)CN([C@H](C)CO)C3=O)cc1	.	-3.2	.	-15.5
O=C(Nc1cccc(C(=O)O)c1)/C(=C\c1ccccc1)NC(=O)c1ccco1	.	0.8	.	7.8
Cc1ccccc1N1C(=O)c2ccccc2NC1c1ccncc1 (stereo not drawn)	0.7	28.0*	2.7	1.4
C=CCc1cccc(/C=N/c2ncn[nH]2)c1O	15.5	10.0	11.1	18.0
Cc1c(/C=C2\SC(=Nc3cccc(C(=O)O)c3)NC2=O)c2ccccc2n1C	0.0	-78.2	63.5*	-174.5
Cc1ccc(-c2nnn(CC(=O)N(CC(=O)NC3CCCCC3)c3ccc(F)c(Cl)c3)n2)o1	7.0	29.0*	3.3	5.2
CC(=O)Nc1cccc(-c2ccnc3c2CC(C)(C(=O)Nc2ccc(C(C)C)cc2)O3)c1 (stereo not drawn)	.	-1.9	.	6.9
Cc1ccc(N2C(=O)CC(Sc3ccccc3C(=O)O)C2=O)cc1C (stereo not drawn)	6.2	-2.8	-10.7	36.0
CC1(C)S[C@@H]2[C@H](NC(=O)COc3ccccc3)C(=O)N2C1C(=O)OCc1cc2ccccc2n1S(=O)(=O)c1ccccc1 (stereo partly drawn)	17.6	.	-0.6	.
N#CC(=C=[N-])c1nc2ccccc2nc1-[n+]1ccccc1	3.1	-113.5	9.5	6.4
CC(=O)Nc1cccc(-c2ccnc3c2CC(C(=O)NCCc2ccccc2)O3)c1 (stereo not drawn)	.	-9.6	.	-4.5
O=c1c(-n2cncn2)c[nH]n1-c1cccc(Cl)n1	-6.2	18.5*	-2.3	-0.6
Cc1ccc(C)c(NC(=S)NNC(=O)c2csc(C(C)C)c2)c1	13.0*	-5.6	65.7*	38.7*
COC(=O)C1CCN(C(=O)COC(=O)CNC(=O)c2ccc(Cl)cc2Cl)CC1	.	8.4	.	5.6
CC(CN1CCCCCC1)C(=O)NN (stereo not drawn)	+	0.1	82.4*	-12.8
O=CN1CCN(C(=O)COc2ccc(Cl)cc2Br)CC1	4.7	0.7	-2.2	-4.0
